Bioassay records deposited in PubChem by National Center for Advancing Translational Sciences (NCATS).
ATXN2 expr inh – reduces ATXN2 reporter expression in HEK-293 cells; HEK-293 ATXN2-luciferase reporter, luminescence, 24 h; Potency, µM (top dose mostly 57 µM), without a hit: at the highest dose activity change, negative = inhibition, usual class: inhibitors; 360,000 tested, 0.72% active; AID 1745845; further: on the % scale 0 is the no-effect control and ±100 the full control effect; nearly all actives have a fitted effect of over 55% in size
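qHTS (up to 57 uM final) was run with 24 h compound exposure of reporter cells at 37 °C. Each well was multiplexed: SteadyGlo luminescence measured ATXN2-luciferase expression after a fluorogenic Gly-Phe-AFC viability readout (25 uM final).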
ATXN viability – viability counter-screen for ATXN expression inhibitors. S2 cells (HEK-293 line with an ATXN2-luciferase reporter) viability, CellTiter-Fluor protease fluorescence, 24 h. Potency, µM (series often up to 56.7 µM), hits mostly cytotoxic. 400,000 tested, 0.49% active. AID 651635; further: nearly all actives have a fitted effect of over 40% in size
HepG2 tox – counter-screen for TGF-b inhibitors: cytotoxicity in HepG2 cells. HepG2 CAGA-GFP viability, ATP luminescence, 18 h. Potency, µM (highest dose often 46.1 µM), without a hit: top-dose activity change, negative = cytotoxicity, usual class: cytotoxic. 410,000 tested, 0.76% active. AID 588856
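HepG2 CAGA-GFP cells (1000/well, DMEM with 1% FBS) received compound, then TGF-beta at 500 pg/mL final, and were incubated 18 hours at 37 degrees C. Viability was read by CellTiter-Glo luminescence. Media-only wells were set as complete cell-killing and DMSO as no toxicity.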
TDP1 cell CPT – growth inhibition of DT40 Tdp1-/-;hTDP1 cells with camptothecin (screen for TDP1 inhibitors) | chicken DT40 Tdp1-/-;hTDP1 cells + 20 nM CPT, ATP luminescence, 48 h | Potency, µM (series often up to 46.2 µM), inactives show at the top dose activity change, negative = growth inhibition, actives largely listed as inhibitors | 420,000 tested, 12% active; further: on the % scale 0 is the no-effect control and ±100 the full control effect; nearly all actives have a fitted effect of over 55% in size
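Chicken DT40 Tdp1-/- cells complemented with human TDP1, 400 cells/well, exposed to compounds plus 20 nM camptothecin for at least 48 h at 37 C; viability read as ATP content by CellTiter-Glo luminescence.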
DT40 TDP1 no CPT – qHTS for Inhibitors of human tyrosyl-DNA phosphodiesterase 1 (TDP1): qHTS in cells in absence of CPT; DT40 Tdp1-/- hTDP1 cells, no CPT, ATP luminescence, 48 h; Potency, µM (highest dose often 46.2 µM), inactives show at the highest dose activity change, negative = growth inhibition, actives largely listed as inhibitors; 420,000 tested, 15% active; AID 686978, 2013; further: on the % scale 0 is the no-effect control and ±100 the full control effect; nearly all actives have a fitted effect of over 55% in size
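Cells were dispensed at 400 per well, compounds added by pin tool, plates incubated ≥48 hr at 37 °C, then CellTiter-Glo added for 30 min at room temperature before luminescence reading. Line: DT40 Tdp1-/- complemented with hTDP1; camptothecin omitted.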
TGFb SMAD3 inh – blocks TGF-b signaling | HepG2 CAGA-GFP TGF-b/SMAD3 reporter, GFP fluorescence, 18 h; TGF-beta stimulated, 500 pg/mL final | 410,000 tested, 1.2% active | Potency, µM (highest dose often 46.1 µM), inactives show at the highest dose activity, negative = inhibition, actives largely listed as inhibitors | AID 588855; further: on the % scale 0 is the no-effect control and ±100 the full control effect; nearly all actives have a fitted effect of over 65% in size
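Using HEPG2 CAGA-GFP reporter cells at 1000 cells/well, we pinned test compounds, stimulated with recombinant TGF-beta (500 pg/mL final) and measured total well GFP after 18 h.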
The depositor's hits bear a star; i = inactive; ? = inconclusive; · = no result given. This is a sample that favours compounds with a hit; in the whole collection about 17% have one here. The call rests on the fitted dose curve; in most records, active means well fitted curve in the direction sought with a large enough effect; inconclusive means small, poorly fitted or top-dose-only effect, or another doubt; inactive means no such curve, though single readings can be large; an effect the other way counts as inactive or inconclusive. Potency means the concentration at half of the fitted maximal effect.

SMILES	ATXN2 expr inh	ATXN viability	HepG2 tox	TDP1 cell CPT	DT40 TDP1 no CPT	TGFb SMAD3 inh
CC(=NNC(=S)N1CCN(C2CCCCCC2)CC1)c1ccccn1	-82%	1.2µM*	-79%	0.065µM*	0.037µM*	?
Cc1cccc(N2CCN(C(=O)c3cccc(S(=O)(=O)N4CCOCC4)c3)CC2)c1C	-17%	?	-4%	?	?	0%
Cc1ccc(/C=C/C(=O)N2CCN(S(=O)(=O)c3c(C)c(C)cc(C)c3C)CC2)o1	3%	i	-44%	23µM*	15µM*	?
CCOc1cc(C(=O)OCc2cc(=O)n3c(C)csc3n2)cc(OCC)c1OCC	6%	i	-1%	-11%	-13%	-3%
Cc1ccc(Oc2ccc(NC(=O)C3=CC=CN4CCS(=O)(=O)N=C34)cc2)cc1	-2%	i	-3%	?	?	4%
Cc1ccc(C2=NS(=O)(=O)N(C)C(C(=O)NC3CCCCC3)=C2)cc1	-12%	?	-17%	-11%	-24%	-1%
Cc1nc2c(=O)n(C)c(=O)n(C)c2nc1Cl	?	30µM*	11µM*	0.58µM*	1.2µM*	7.1µM*
Cc1ccc(S(=O)(=O)N2CCN(c3nc(-c4ncccn4)nc4ccccc34)CC2)cc1	·	·	·	?	11µM*	·
COc1ccccc1NC(=O)C(=O)c1cn(CC(=O)N2CCOCC2)c2ccccc12	·	i	-33%	?	21µM*	-14%
O=C(O)C(O)Cc1ccc(O)c(O)c1 (stereo unspecified)	-12%	·	·	·	·	·
C=CCC[C@@H](Cc1ccc(F)cc1)C(=O)OC[C@@H](Cc1c[nH]c2ccccc12)NC(=O)[C@H](CC=C)CC(=O)NCCO	?	28µM*	-83%	?	18µM*	?
CN(CC(=O)Nc1ccc(F)cc1)C(=O)c1cc(-c2cccs2)nn1-c1ccccc1	-4%	?	1%	?	13µM*	8%
C[C@@H]1CCCCO[C@@H](CN(C)S(=O)(=O)c2ccc(Cl)cc2)[C@@H](C)CN([C@H](C)CO)C(=O)c2cc(N(C)C)ccc2O1	2%	i	5%	10%	10%	0%
CCC(C)(C)NC(=O)Cc1ccc(F)cc1	3%	i	-7%	4%	-2%	-2%
Fc1ccc(-c2cc3nc4c(c(N5CCOCC5)n3n2)CCCC4)cc1	0%	i	-20%	18µM*	16µM*	?
O=C(c1ccco1)N1N=C(c2ccc(Cl)cc2)CC1c1ccco1 (stereo unspecified)	·	i	2%	18µM*	9.2µM*	-5%
O=C(OCc1nnc(-c2ccc([N+](=O)[O-])cc2)o1)c1ccc(F)c(S(=O)(=O)N2CCOCC2)c1	-13%	i	4%	?	-12%	18%
Cc1nn(Cc2ccc(Cl)cc2Cl)c(Cl)c1/C=C/C(=O)OCC(=O)NCC(F)(F)F	-4%	i	-3%	-29%	21µM*	0%
COc1cc(OC)c(Nc2nc3ccccc3nc2-n2nc(C)cc2C)cc1Cl	-3%	i	12%	-10%	?	12%
Cc1ccccc1NC(=O)CSc1nc(-c2ccccc2)cn1-c1ccccc1F	?	?	-1%	?	23µM*	11µM*
COCCCn1c(SCC(N)=O)nnc1-c1ccccc1	4%	i	-10%	-8%	-21%	-14%
